Source: PubChem BioAssay
KCNH2 3.1 block = blocks the human KCNH2 3.1 channel isoform | U2OS KCNH2 3.1, thallium flux FluxOr; hits give low values | activity change, % (tested at about 1.8 µM) | 340,000 compounds, 0.95% hits | AID 720553;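 active means maximum activity change below -70%; inconclusive means maximum activity change from -70% to -50%; inactive means maximum activity change above -50%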;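 further: thallium influx rate constant from kinetic fluorescence after stimulation buffer; on the % scale 0 is the no-effect control and ±100 the full control effect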
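Thallium flux via FluxOr fluorescence (Red40 quencher, 45 min loading) in U2OS cells virally expressing the KCNH2 3.1 isoform (1.77 x 10^8 /mL virus, overnight at 37 C). Rate constants from 2-min kinetic reads post-stimulation, normalised to positive and negative controls.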
PTHR1 ag = PTHR1 (human) receptor agonism | Potency, µM (titrated, usually from 115 µM), for the others: at the top dose activation, actives largely listed as activators | AID 743266 | HEK293 GP2 PTHR1 cells, GloSensor cAMP luminescence, 1 h | 410,000 compounds, 0.075% hits; further: potency means the concentration at half of the fitted maximal effect; nearly all actives have a fitted effect of over 55% in size
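HEK-293-derived GP2 cells expressing PTHR1 and a GloSensor cAMP reporter, 3,000/well, plated overnight, given luciferin plus IBMX (each 0.5 mM as added) for 1 h at 37 °C, then compound for 1 h at 37 °C. Luminescence was read after 15 min at room temperature.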
RXFP1 agonist = RXFP1 (human) receptor agonism | Q9HBX9 | HEK293T-RXFP1 cAMP TR-FRET, 30 min; response scale: percent of porcine relaxin response, buffer zero | Potency, µM (highest dose often 57.5 µM), inactives show top-dose activation, hits mostly activators | 370,000 compounds, 0.3% hits | AID 2676; further: potency means the concentration at half of the fitted maximal effect; on the % scale 0 is the no-effect control and ±100 the full control effect; nearly all actives have a fitted effect of over 60% in size
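HEK293T cells stably expressing RXFP1 were pretreated with the PDE4 inhibitor Ro 20174, exposed to compounds for 30 min at 37C, lysed, and cAMP was read by TR-FRET. Data normalized to buffer (basal) and 29 nM porcine relaxin (100%).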
KCNH2 WT inh = blocks the wildtype human KCNH2 potassium channel | Q12809 | U2OS, BacMam KCNH2, thallium flux FluxOr; hits give low values | activity change, % at 1.84 µM | 340,000 compounds, 0.37% hits;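 active means maximum activity change below -70%; inconclusive means maximum activity change between -70% and -50%; inactive means maximum activity change above -50%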; further: on the % scale 0 is the no-effect control and ±100 the full control effect
Target sequence (Q12809 whole entry, looked up): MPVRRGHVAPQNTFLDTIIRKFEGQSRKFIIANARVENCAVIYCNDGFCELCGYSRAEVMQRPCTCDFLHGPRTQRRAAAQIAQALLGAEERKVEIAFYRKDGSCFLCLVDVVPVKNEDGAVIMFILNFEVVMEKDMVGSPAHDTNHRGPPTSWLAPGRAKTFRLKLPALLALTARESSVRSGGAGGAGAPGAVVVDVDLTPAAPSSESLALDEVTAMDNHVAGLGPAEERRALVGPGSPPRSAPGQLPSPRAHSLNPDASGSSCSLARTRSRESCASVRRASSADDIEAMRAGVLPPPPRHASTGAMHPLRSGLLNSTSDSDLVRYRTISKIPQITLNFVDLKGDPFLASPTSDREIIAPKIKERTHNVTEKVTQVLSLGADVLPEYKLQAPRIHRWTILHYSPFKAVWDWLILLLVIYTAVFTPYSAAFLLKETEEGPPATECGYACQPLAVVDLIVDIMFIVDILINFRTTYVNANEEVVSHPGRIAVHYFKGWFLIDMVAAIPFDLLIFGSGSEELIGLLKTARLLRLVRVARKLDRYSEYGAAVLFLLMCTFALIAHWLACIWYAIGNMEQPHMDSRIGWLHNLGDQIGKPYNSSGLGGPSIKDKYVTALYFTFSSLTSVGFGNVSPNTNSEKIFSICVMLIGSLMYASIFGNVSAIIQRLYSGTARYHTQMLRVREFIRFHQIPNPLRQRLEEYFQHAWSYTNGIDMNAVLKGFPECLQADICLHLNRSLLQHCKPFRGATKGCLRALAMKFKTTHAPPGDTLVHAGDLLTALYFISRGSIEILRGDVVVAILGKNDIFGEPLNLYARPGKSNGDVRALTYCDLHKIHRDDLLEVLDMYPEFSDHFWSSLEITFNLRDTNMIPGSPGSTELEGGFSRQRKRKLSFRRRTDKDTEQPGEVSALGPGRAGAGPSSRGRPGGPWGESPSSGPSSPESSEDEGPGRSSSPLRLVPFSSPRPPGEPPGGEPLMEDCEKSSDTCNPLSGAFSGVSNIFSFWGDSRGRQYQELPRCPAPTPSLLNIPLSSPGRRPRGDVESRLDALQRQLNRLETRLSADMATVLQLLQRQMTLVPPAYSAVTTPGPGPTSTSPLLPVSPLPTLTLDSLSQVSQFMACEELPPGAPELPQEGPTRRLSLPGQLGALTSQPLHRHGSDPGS
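U2OS cells transduced with wild-type KCNH2 virus are loaded with FluxOr dye for 45 min, and thallium flux is measured in kinetic reads before and after stimulation buffer. Rate constants are normalized to DMSO controls.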
Glioma ERSR ind = ER stress response induction in glioma | U87-MG GRP78 promoter luciferase reporter, 16 h | Potency, µM, for the others: at the top dose activation, hits mostly activators | 420,000 compounds, 0.02% hits; further: potency means the concentration at half of the fitted maximal effect; series mostly up to about 76 µM; % of control where 0% means no effect; nearly all actives have a fitted effect of over 35% in size
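Stably transfected U87-MG glioma cells carrying a GRP78-based luciferase sensor; 16 h compound incubation. Luminescence end-point read 10 min after Bright-Glo addition at room temperature.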
RXFP1 antag = antagonists of human relaxin receptor RXFP1 | Q9HBX9 | HEK293-RXFP1, relaxin-stimulated cAMP HTRF, 30 min; hits give low values | activity change, negative = inhibition, % at 57.5 µM | 350,000 compounds, 0.59% hits | AID 1259400;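 active means activity change of -60% or lower, but not beyond a set lower limit; inconclusive means change between -60% and -40%, or beyond the set limit; inactive means change above -40%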; further: on the % scale 0 is the no-effect control and ±100 the full control effect
An asterisk follows results filed as active; i = inactive; ? = inconclusive; nt = no result given; [ ] = dose if it differs, or a comment. Rows were chosen to be rich in hits. Some 1.4% of all compounds tested hit in one or more screens of this group. Unless noted, the call rests on the fitted dose curve; in most records, active means well fitted curve in the direction sought with a large enough effect; inconclusive means small, poorly fitted or top-dose-only effect, or another doubt; inactive means no such curve, though single readings can be large; an effect the other way counts as inactive or inconclusive.

SMILES	KCNH2 3.1 block	PTHR1 ag	RXFP1 agonist	KCNH2 WT inh	Glioma ERSR ind	RXFP1 antag
COc1ccc(OC)c(CN2CCN(CC(=O)Nc3ccccc3C(=O)NC3CC3)CC2)c1	-70*	0%	0%	-79*	-2%	3
Cc1cc(C)cc(NC(=O)c2cc(S(=O)(=O)N3CCCC3)cn2C)c1	-107*	i	5%	11	-3%	4
COc1ccc(CNCc2ccc3ccccc3c2)c(OC)c1	-98*	-24%	2%	7	-4%	-12
Cc1cccn2c(=O)nc(SCC(=O)N3CC(C)OC(C)C3)nc12 (stereo unspecified)	-4	i	11%	-13	0%	0
Cn1cc(S(=O)(=O)Nc2ccc(F)c(Cl)c2)c(=O)n(C)c1=O	-12	-8%	1%	1	-4%	0
CCc1ccc(Nc2n[n+](-c3ccccc3)c(/C=C/c3ccccc3)s2)cc1	nt	nt	1%	nt	nt	nt
CCOC(=O)Cc1csc(N/N=C/c2ccc(C(F)(F)F)cc2)n1	8	i	-1%	15	-9%	-8
O=C(CCCOc1ccccc1)Nc1ccc(Cl)cn1	-105*	-72%	1%	0	3%	-15
COc1ccc(Cc2nnc(NCCO)[nH]c2=O)cc1	16	-23%	-1%	-14	-2%	3
CCOC(=O)c1c(NC(=O)c2nn(CC)cc2Br)sc2c1CCCCC2	-7	-21%[57.5 µM]	3%	0	-3%	-5
O=C(CS(=O)(=O)c1ccccc1)c1cc2ccccc2oc1=O	9	-48%	0%	-11	3%	-29
CC(C)/C(C=O)=C(/NC1CCCCC1)c1ccccc1	-6	-19%	nt	-1	-4%	-63*
Nc1nc(CN2CCCCCC2)nc(Nc2ccc(F)cc2)n1	-73*	i	2%	28	-2%	-6
CCS(=O)(=O)c1oc(-c2ccc(F)cc2)nc1S(=O)(=O)c1ccc(Br)cc1	nt	-31%	1%	nt	-10%	-102*
Cc1nnnn1/C(=C\c1ccccc1)C(=O)OCC(=O)Nc1ccc(Cl)cc1F	-6	-39%	1%	-2	?	-64*
COc1ccc(N2CCN(CCCNC(=O)c3cc4sccc4n3C)CC2)cc1	-94*	-33%	1%	-109*	-2%	-1
CN(C)c1ncc2nc(CCc3ccccc3)c(=O)n(CCC#N)c2n1	nt	nt	nt	nt	-2%	nt
Cn1c2c(c(=O)n(C)c1=O)C(c1ccccc1Cl)C(C#N)=C(N)O2 (stereo unspecified)	-105*	i	6%	0	-2%	-2
CC1=Nn2c(nnc2-c2cc(C)[nH]n2)SC1	2	i	0%	-1	-3%	3
C=CCOc1ccc(C2NC(=O)c3ccccc3O2)cc1OC (stereo unspecified)	6	-15%	nt	-75*	1%	-4
CCn1c(/C=C/Nc2ccccc2)[n+](CC)c2cc(Cl)c(Cl)cc21	-98*	-25%	0%	-132*	-4%	nt
CCOc1cccc2cc(C(=O)Nc3cc(C)on3)c(=O)oc12	-77*	9%[57.5 µM]	27%	0	-1%	20
CCN(CC)C(=O)C1CCCN(c2ncnc3c2nc2n3CCCCC2)C1 (stereo unspecified)	nt	-8%	6%	nt	-2%	-8
O=C(COc1ncnc2scc(-c3ccccc3)c12)NCCN1C(=O)CSC1=O	nt	nt	11µM*	nt	nt	nt
CCOC(=O)C1(CCc2ccccc2)CCN(Cc2ccc(O)cc2)CC1	-116*	-62%	-3%	-113*	-3%	-7
SMILES	KCNH2 3.1 block	PTHR1 ag	RXFP1 agonist	KCNH2 WT inh	Glioma ERSR ind	RXFP1 antag
CN(C)c1ccc(-c2nnn(Cc3ccccc3Br)n2)cc1	-93*	-29%	2%	-31	6%	7
CCNc1nc(NC(C)C)nc(NC(C)(C)C)n1	7	2%	1%	8	-4%	-11
COc1ccc(/C=N/NC(=O)c2nc(-c3ccccc3)cc(-c3ccccc3)n2)cc1OC	-72*	i	5%	-4	3%	-1
CC(CCc1ccc(O)cc1)NC1c2ccccc2-c2ccccc21 (stereo unspecified)	-35	i	-2%	5	5%	-5
CCCCN(C)C(=O)c1nc2ccccn2c1CN1CCN(c2ncccn2)CC1	1	-4%	9%	-20	-5%	0
Cc1ccc(-c2csc(=S)[nH]2)cc1	-78*	i	-1%	-5	-2%	-4
Cn1nnc(NC(=O)c2ccc(Br)o2)n1	-77*	i	3%	-19	-3%	-2
COC1[C@@H](OC)C[C@H](C)[C@@H](OC)C2=CC(=O)C=C(NC(=O)/C(C)=C/C=C\[C@H](OC)[C@@H](OC(N)=O)/C(C)=C/[C@@H]1C)C2=O (stereo partly specified)	nt	nt	nt	nt	6%	nt
CC(=O)NCCNc1cc(-c2ccccc2C(F)(F)F)ncn1	nt	nt	nt	nt	-5%	nt
O=C(Nc1ccc(F)cc1)c1nc(S(=O)(=O)Cc2ccccc2)ncc1Cl	-11	-22%	-2%	18	-17%	-105*
Cc1ccc(Cl)cc1-n1ncc2c(NC3CCCCC3)ncnc21	nt	-40%	3%	nt	-3%	-32
CC(OC(=O)c1ccc(O)cc1)C(=O)Nc1nc(-c2ccccc2)cs1 (stereo unspecified)	-24	-43%	0%	-1	3%	-85*
O=C(c1ccco1)N1CCN(S(=O)(=O)c2ccc(S(=O)(=O)NC3CC3)cc2)CC1	-83*	-15%[57.5 µM]	1%	11	-5%	-18
Cn1cc(S(=O)(=O)N2CCCC2)cc1C(=O)NCc1ccccc1Cl	-3	-45%	5%	13	-3%	-73*
CCc1nc(SCc2ccc([N+](=O)[O-])cc2)n[nH]1	-2	i	0%	-7	1%	15
COc1cc(/C=C/C(=O)OCC(=O)Nc2ccc(NC(C)=O)cc2)cc(S(=O)(=O)N2CCc3ccccc32)c1OC	1	i	0%	1	4%	-6
O=C(NCCc1csc(-c2ccc(F)cc2)n1)c1cccs1	nt	-47%	1%	nt	0%	-61*
O=c1[nH]c2ccc(S(=O)(=O)Nc3ccc(Cl)cc3)cc2o1	?	0%	-4%	5	-8%	-10
